# Compounds with a hit are over-represented: about 2.8% of the library has one in this group of screens.
# WRN inhibitor: qHTS for Inhibitors of WRN Helicase | AID 651768, 2012 | 360,000 tested, 0.46% active | WRN helicase unwinding, fluorescent forked duplex, kinetic | Bifunctional 3'-5' exonuclease/ATP-dependent helicase WRN (Homo sapiens), Q14191 | Potency, µM (series often up to 114 µM), without a hit: at the highest dose activity change, negative = inhibition, hits mostly inhibitors; also: potency is read from the fitted curve at half-maximal effect; % is scaled to controls: 0 for no effect and ±100 for the full control effect; nearly all actives have a fitted effect of over 55% in size
#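 Screening of the MLSMR collection measured strand separation of a quenched forked DNA duplex (100 nM) by 20 nM WRN with 2 mM ATP, all final. Compounds were preincubated with enzyme 15 min at room temperature.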
# POLB inh: qHTS Assay for Inhibitors of DNA Polymerase Beta | P06746 | Pol beta primer extension/strand displacement, fluorescence kinetic | Potency, µM (top dose mostly 114 µM), inactives show at the highest dose activity change, negative = inhibition, hits mostly inhibitors | 340,000 tested, 1.3% active; also: potency is read from the fitted curve at half-maximal effect; % is scaled to controls: 0 for no effect and ±100 for the full control effect
#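 Enzyme-only controls used 10 nM Pol beta; buffer lacking enzyme served as negative control. Compound preincubated 15 min, then 50 nM substrate added; 0 and 10 min reads at room temperature.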
# Pol eta inh: qHTS for Inhibitors of Polymerase Eta | Potency, µM (highest dose often 114 µM), without a hit: at the top dose activity change, negative = inhibition, usual class: inhibitors | recombinant Pol eta, fluorescent DNA replication assay | DNA polymerase eta (Homo sapiens), Q9Y253 | 390,000 tested, 1.2% active | AID 588591, 2011; also: potency is read from the fitted curve at half-maximal effect; % is scaled to controls: 0 for no effect and ±100 for the full control effect
#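 Fluorescent replication assay: 50 nM final substrate added after a 15 min room-temperature compound preincubation with 10 nM enzyme. Signal taken at 0 min and again at 10 min.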
# POLK inh: qHTS for Inhibitors of Polymerase Kappa | purified Pol kappa, fluorescent DNA synthesis assay, 10 min | Potency, µM (highest dose often 107 µM), without a hit: at the highest dose activity, negative = inhibition, actives largely listed as inhibitors | 400,000 tested, 0.53% active; also: potency is read from the fitted curve at half-maximal effect; % is scaled to controls: 0 for no effect and ±100 for the full control effect
# Target sequence (Q9UBT6 whole entry, looked up): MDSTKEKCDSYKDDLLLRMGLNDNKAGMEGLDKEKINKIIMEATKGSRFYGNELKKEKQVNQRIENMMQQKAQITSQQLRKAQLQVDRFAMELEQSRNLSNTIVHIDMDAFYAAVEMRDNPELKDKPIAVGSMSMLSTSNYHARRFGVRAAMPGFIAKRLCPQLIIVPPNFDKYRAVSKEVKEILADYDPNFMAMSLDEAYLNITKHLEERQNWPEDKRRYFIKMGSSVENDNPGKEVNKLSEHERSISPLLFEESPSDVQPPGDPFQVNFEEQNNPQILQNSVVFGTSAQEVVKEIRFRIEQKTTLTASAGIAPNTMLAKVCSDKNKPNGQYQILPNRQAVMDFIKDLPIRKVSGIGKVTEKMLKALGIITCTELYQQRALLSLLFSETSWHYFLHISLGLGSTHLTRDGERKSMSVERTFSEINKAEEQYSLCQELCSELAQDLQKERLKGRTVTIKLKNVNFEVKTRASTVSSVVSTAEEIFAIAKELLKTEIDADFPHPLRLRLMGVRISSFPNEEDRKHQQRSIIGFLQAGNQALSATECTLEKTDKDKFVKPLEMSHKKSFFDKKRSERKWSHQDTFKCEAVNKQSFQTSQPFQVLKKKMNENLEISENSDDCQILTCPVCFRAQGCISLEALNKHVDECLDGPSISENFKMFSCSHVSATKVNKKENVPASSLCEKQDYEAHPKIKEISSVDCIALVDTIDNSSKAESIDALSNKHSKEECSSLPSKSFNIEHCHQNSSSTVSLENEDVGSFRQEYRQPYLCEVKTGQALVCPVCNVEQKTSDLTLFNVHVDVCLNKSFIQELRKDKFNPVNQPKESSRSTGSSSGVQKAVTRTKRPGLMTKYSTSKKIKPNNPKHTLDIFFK
#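 Readout: fluorescence, taken kinetically at 0 and 10 min. Conditions: 10 nM Pol kappa, 15 min RT compound preincubation, 50 nM substrate final. Controls: enzyme-free buffer wells.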
# PI5P4K alpha inh: qHTS for Inhibitors of phosphatidylinositol 5-phosphate 4-kinase (PI5P4K); PI5P4Kalpha enzyme, ADP-Glo luminescence, 60 min; stronger effect = lower value; max response, %; 330,000 tested, 1.2% active; Phosphatidylinositol 5-phosphate 4-kinase type-2 alpha (Homo sapiens), P48426; active = max response of -50% or lower; inconclusive = between -30% and -50%; inactive = -30% or higher; also: value at the top dose of about 77 µM; % is scaled to controls: 0 for no effect and ±100 for the full control effect
#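 Controls without substrate or without enzyme flank wells where PI5P4Kalpha converts substrate using 5 microM ATP (final). Incubation lasts 60 minutes at room temperature; ADP formed is read by ADP-Glo luminescence.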
# Pol iota inh: qHTS for Inhibitors of Polymerase Iota. Pol iota fluorescent replication assay, 10 min. Potency, µM (highest dose often 115 µM), for the others: at the highest dose activity, negative = inhibition, actives largely listed as inhibitors. 390,000 tested, 1% active. AID 588590, 2011; also: potency is read from the fitted curve at half-maximal effect
#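 Fluorescent replication assay read twice, at 0 min and 10 min after adding 50 nM (final) substrate. Enzyme (10 nM) and compounds were first incubated 15 min at room temperature; enzyme-free buffer wells were negative controls.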
# Active calls of the source: *; ? = inconclusive; nt = no result shown; ! = a repeat was not active; [ ] = remark or other dose. Unless noted, calls follow the shape of the dose curve; as a rule, active = well fitted curve in the direction sought with a large enough effect; inconclusive = small, poorly fitted or top-dose-only effect, or another doubt; inactive = no such curve, though single readings can be large; an effect the other way counts as inactive or inconclusive.
SMILES,WRN inhibitor,POLB inh,Pol eta inh,POLK inh,PI5P4K alpha inh,Pol iota inh
Fc1ccc(CSc2nc3ccccc3[nH]2)cc1,-10%,77%,-2%,-4%,nt,71µM*
O=C(CSc1nnc(Nc2ccccc2)s1)NCc1ccco1,-8%,16%,-7%,-1%,0,?
Cc1cc2c(cc1S(=O)(=O)CCC(=O)N1CCN(c3ccccc3)CC1)OCC(=O)N2,nt,-2%,-9%,-12%,nt,15%
Cc1ccc(/C=C2\SC(N3CCN(C(c4ccccc4)c4ccccc4)CC3)=NC2=O)o1,-24%,40µM*,-1%,-8%,?,-12%
COc1ccc(C(=O)NCC(=O)OCc2ccc(Br)cc2)cc1,3%,21%,-6%,3%,0,-22%
O=C(Cc1cccs1)N=Nc1c(O)[nH]c2ccc(Br)cc12,?,-12%,0%,-20%,?,?
CCOc1ccc(Br)cc1CNCCSc1nnnn1-c1ccccc1,nt,7%,-20%,5%,nt,3%
O=C(Oc1c(Br)cc(Br)c2cccnc12)N1CCCCC1,2%,7%,-12%,-19%,0,1%
Cc1oc2c(cc(NS(=O)(=O)c3ccc(Cl)cc3)c3ccccc32)c1C(=O)O,-21%,20%,50µM*,-41%,-28,46%
COc1ccc(-c2csc(C(C#N)=C(O)CSc3nccn3C)n2)cc1OC,?,nt,45µM*,-25%,2,14µM*
CCN(C(=O)c1sc2nc3n(c(=O)c2c1C)CCCC3)c1ccccc1F,nt,-3%,3%,-10%,nt,65%
Nc1nc(SCC(=O)Nc2ncc(Cl)cc2Cl)n[nH]1,-12%[11.6 µM],nt,?,-41%,?,79µM*
CC(C)Oc1ccc(CNC(=O)C2COc3ccccc3C2)cc1 (centres undefined),nt,-1%,-3%,-13%[60.1 µM],nt,8%
COc1ccc(NC(=O)CN(c2cc(C)cc(C)c2)S(=O)(=O)c2c(C)noc2C)cc1Cl,nt,0%,-19%,0%,nt,-14%
COc1cccc2sc(Nc3nc4ccc(NC(C)=O)cc4s3)nc12,?,?,?,45µM*,0,16µM*
CC=CCn1c(SCc2ccccc2)nc2c1c(=O)[nH]c(=O)n2C,-9%,nt,nt,nt,-58*,nt
Cc1ccc(NC(=O)Cn2c(=O)oc3ccccc32)cc1Cl,-20%,40µM*,0%,-23%,-1,92%
CNc1ccc(C=O)cc1Cl,nt,nt,nt,-14%,nt,34%
CCCCOc1ccc(C2C(=O)N(C3CCCCC3)CC(=O)N2C2CCCCC2)cc1 (centres undefined),nt,16%,-9%,-2%[60.1 µM],nt,13%
O=C(COC(=O)/C=C/c1ccco1)Nc1ncc(Cl)cc1Cl,-18%[57.1 µM],?,40µM*,?,-20,35µM*
O=C(COC(=O)c1ccc([N+](=O)[O-])s1)Nc1ccccc1,-3%[57.1 µM],6.3µM*,?,-3%,-7,89µM*
CC(C)NC(=O)COC(=O)/C=C/c1ccco1,-8%[57.1 µM],40µM*,?,-32%,2,79µM*
O=C(C[n+]1cccc(Br)c1)c1ccc(I)cc1,nt,nt,nt,5%,nt,27%
COc1cc2c(=O)c(C(=O)c3ccc(F)cc3)cn(Cc3cccc(F)c3)c2cc1OC,nt,-3%,4%,-6%,nt,4%
C=C1C=C(C(F)F)n2ncc(C(=O)NCCc3ccc(Cl)cc3)c2N1,nt,nt,nt,8%,nt,26%
SMILES,WRN inhibitor,POLB inh,Pol eta inh,POLK inh,PI5P4K alpha inh,Pol iota inh
COC(=O)c1cccc(N2CCCC2=O)c1,3%,-24%,3%,3%,0,11%
Oc1cc(O)cc(/C=C/c2ccc(O)c(O)c2)c1,-9%[11.6 µM],7.9µM*,18µM*!,79µM*,-53*,16µM*
O=C1C=C(Nc2cccnc2)c2ccccc2C1=O,-21%,nt,32µM*,-14%,3,50µM*
CCOC(=O)Cc1cn2c(=O)cc(CSCC(=O)Nc3ccc(C)c(C)c3)nc2s1,-26%,?,89µM*,-20%,-28,?
CCC(=O)Nc1ccc(C(=O)Cn2ncc(Cl)c(Cl)c2=O)cc1,-6%[11.6 µM],?,?,?,-56*,?
O=C1NC(=O)/C(=C\c2ccc(Br)o2)S1,-34%,18µM*,22µM*,25µM*,?,?
CCOc1cc(N2CCOCC2)c(OCC)cc1NS(=O)(=O)c1ccc(Cl)s1,-9%[57.1 µM],-80%,0%,-15%,8,28µM*
Cc1ccccc1Nc1c(-c2ccco2)nc2c(C)cccn12,nt,-16%,-6%,-5%,nt,8%
O=C(CN1CCSc2ccccc21)N1CCN(c2cccc(Cl)c2)CC1,nt,9%,-14%,-15%[60.1 µM],nt,-2%
CSc1nsc(SCC(=O)Nc2ccc(C(=O)O)cc2)n1,1%,-21%,-3%,1%,-51*,-3%
CN(C)S(=O)(=O)N(CC(=O)N(Cc1ccccc1)Cc1ccccc1)c1ccccc1,-27%[57.1 µM],22µM*,?,?,nt,?
COc1cccc(/C=N/NC(=O)c2cc(-c3cccn3C)n[nH]2)c1,1%,35µM*,?,?,0,?
CCN(Cc1ccccc1)C(=O)CN1C(=O)COc2ccc(S(=O)(=O)N(CC)CC)cc21,nt,-2%,-9%,-15%,nt,-13%
O=C(Cn1sc2ccccc2c1=O)NC12CC3CC(CC(C3)C1)C2,40µM*,1%,0%,-3%,-91*,?
COc1cccc(OC)c1C(=O)Nc1ccc(-c2nc3ncccc3o2)cc1,nt,?,12%,-6%,nt,18%
Cc1c(Cl)cccc1NC(=O)c1cc2nc(-c3ccc4c(c3)OCO4)cc(C(F)(F)F)n2n1,nt,28%,-15%,-2%,nt,-5%
Cc1ccc2c(C)ccnc2c1,nt,nt,nt,-14%,nt,23%
CCC(C(=O)O)n1c2ccccc2c2cn[nH]c(=O)c21 (centres undefined),0%[11.6 µM],22µM*,?,-31%,-2,-9%
CCOc1ccc(Nc2n[nH]c(=S)s2)cc1,-8%,12%[57.1 µM],-8%,-9%,-76*,4%
O=C(N/N=C/c1ccc([N+](=O)[O-])o1)c1ccc2c(c1)OCO2,-14%,40µM*,-7%,-21%,-8,?

# Screening results from PubChem BioAssay.
